Laboratory results published in PubChem BioAssay (Tox21).
Records with an inconclusive call do not appear. Where a call stands in place of a potency, no number is given. A number with no mark means an inactive call. Active and inactive are the calls of the source. The call rests on the fitted dose curve; in most records, active means well fitted activation curve with a large enough effect in the signal ratio in the repeat runs (not every such curve was filed as active); inconclusive means weak or mixed curves; inactive means flat fitted curve, though single readings scatter; the % refers to the signal ratio.

Assay: qHTS assay to identify small molecule agonists of H2AX (AID 1224845)
Conditions: CHO-K1 phospho-H2AX Ser139 HTRF, 3 h; series mostly up to 154 µM
Excerpt: National Center for Advancing Translational Sciences [NCATS]
NIH Chemical Genomics Center [NCGC]
U.S. Environmental Protection Agency [EPA]
National Institutes of Environmental Health Sciences [NIEHS]
National Toxicology Program [NTP]
U.S. Food and Drug Administration [FDA]
HTRF phospho-H2AX (Ser139) assay (Cisbio Bioassays, US) enables the quantitative detection of the histone variant H2AX when phosphorylated on serine 139. When double-stranded DNA breaks, either by ionizing radiation or endogenous physiological processes, H2AX becomes phosphorylated at Ser139. This phospho-Ser139 serves as a sensitive biomarker for the detection of such breaks, localizing the site of DNA repair. So, HTRF phospho-H2AX Ser139 is a pertinent assay to study genome stability, the cell cycle, DNA repair, and it serves as a biomarker for cancer, and to understand aging. Wild type CHO-K1 cells were used to identify the inducers of Phospho-H2AX Ser 139 from the Tox21 10K compound collections.
Tox21 Assay Protocol Summary:
The CHO-K1 cells suspended in culture medium containing 10% FBS were dispensed at 1000 cells/ 3 ul/well in 1536-well white wall/solid bottom plates (Greiner Bio-One North America, NC) using a Multidrop Combi (Thermo Fisher Scientific Inc., Waltham, MA). After the assay plates were incubated at 37C overnight, 23 nl of compounds at 15 concentrations (from 5-48 columns) or positive control (from 1 to 4 columns) were transferred to the assay plates using a Pintool station (Wako, San Diego, CA) into each well resulting in a final DMSO concentration of 0.76%. After 3hr incubation at 37C, 1 uL/well Supplemented Lysis buffer (diluted 100 fold blocking reagent in lysis buffer) (HTRF Phospho-H2A.X (S139) Assay kit from Cisbio US Inc., Bedford, MA) was added using a Flying Reagent Dispenser (FRD) (Aurora Discovery, CA). After 10sec spin at 1000 rpm in a plate centrifuge, the assay plates were incubated at room temperature for 30 min. Then followed by the addition of 1 uL/well detection buffer (containing a mixture of two antibodies, one labeled with cryptate, Anti pH2AX (S139)-K and another labeled with d2, Anti H2AX-d2) using FRD. After incubation at room temperature for 24 hr, the time resolved fluorescence at excitation 320 nm and emissions at 665 nm and 620 nm was measured using an Envision plate reader (PerkinElmer, Waltham, MA).

SMILES | Potency | activation (H2AX phosphorylation)
CCc1cccc(N(C)C(N)=Nc2cccc3ccccc23)c1 | inactive | 
CCCCCCOC(=O)C(C)C | inactive | 
CCCCCCCC/C=C\CCCCCCCC(=O)OC(CO)CO | inactive | 
Nc1c(I)cc(I)c(C(=O)N(CCC(=O)O)c2ccccc2)c1I | inactive | 
Cc1nc2ccccc2s1 | inactive | 
CCCCCCCCCCCCCCCCBr |  | -0.41% [at 31.6 µM]
O=c1[nH]c2ccc(S(=O)CCN3CCC(Cc4ccc(F)cc4)CC3)cc2o1 (stereo not given) | inactive | 
Cc1ccnc2ccccc12 | inactive | 
NCC1CCCC(CN)C1 (stereo not given) | inactive | 
N#C[C@@H]1C[C@@H]2C[C@@H]2N1C(=O)[C@@H](N)C12CC3CC(CC(O)(C3)C1)C2 | inactive | 
CCCCC(CC)COC(=O)COc1ccc(Cl)cc1C (stereo not given) | inactive | 
O=C(O)c1cccnc1C(=O)O | inactive | 
CC1=CC(=O)CC(C)(C)C1(O)/C=C/C(C)=C\C(=O)O (stereo not given) | inactive | 
COC(=O)[C@@H]1CC2=CC(=O)CC[C@]2(C)[C@@]23O[C@@H]2C[C@@]2(C)[C@@H](CC[C@@]24CCC(=O)O4)[C@H]13 | inactive | 
COc1ccc([C@@H]2Sc3ccccc3NC(=O)[C@@H]2O)cc1 | inactive | 
CC#N | inactive | 
C[N+](C)(C)CCOC(N)=O | inactive | 
O=C(O)c1c(O)c(-c2ccccc2)nc2ccccc12 | inactive | 
COc1cc2[nH]c(=O)[nH]c(=O)c2cc1OC | inactive | 
CCOC(=O)C(C)Oc1ccc(Oc2nc3ccc(Cl)cc3o2)cc1 (stereo not given) | inactive | 

SMILES | Potency | activation (H2AX phosphorylation)
CCOC(=O)c1ccccc1OC | inactive | 
CC(=O)Nc1ccc(N)cc1 | inactive | 
CC(=O)CC(c1ccc([N+](=O)[O-])cc1)c1c(O)c2ccccc2oc1=O (stereo not given) | inactive | 
CCCOCCOCCO | inactive | 
CC(=O)Oc1ccc2c(c1)CC[C@@H]1[C@@H]2CC[C@]2(C)[C@@H](O)CC[C@@H]12 | inactive | 
CC(C)CCCCCOC(=O)CCCCC(=O)OCCCCCC(C)C | inactive | 
C[Si](NC1CCCCC1)(NC1CCCCC1)NC1CCCCC1 | inactive | 
O=C(O)c1ccc(CO)o1 | inactive | 
Fc1c(F)c(F)c(Br)c(F)c1F | inactive | 
C/C=C(\C)C(=O)OCCC(C)CCC=C(C)C (stereo not given) | inactive | 
CCCCOC(=O)CCS | inactive | 
O=S1OCCO1 | inactive | 
ON(Cc1ccccc1)Cc1ccccc1 | inactive | 
O=Cc1c(Cl)cccc1Cl | inactive | 
Cc1oc(C)c(C(=O)Nc2ccccc2)c1C | inactive | 
O=C(OCCOCCO)c1ccccc1Nc1cccc(C(F)(F)F)c1 | inactive | 
O=C(CCC1CCN(Cc2ccccc2)CC1)c1ccc2c(c1)NCCCC2 | inactive | 
CC1=CC(O)CC(C)(C)C1 (stereo not given) | inactive | 
O=C(O)c1cccc(O)c1 | inactive | 
COc1ccc(C(=O)c2cccc(O)c2)c(OC)c1 | inactive | 
